# Where a structure was tested more than once in an assay, its records may differ in their call. Activity calls are given as the source filed them. The calls were made as follows: active = hit-call score of the fitted dose curve at least 0.9, where 1 is the maximum; inactive = score below 0.9.
# Assay: CCTE_Shafer_MEA_acute_interburst_interval_mean: CCTE's Neural Acute Assay for Mean Interburst Interval, Shafer Lab (AID 2284016);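 also: percent change of mean interburst interval versus each well's own pre-dose baseline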
# Experimental: CCTE_Shafer_MEA_acute assay is conducted using Axion Biosystems 48 well microelectrode array (MEA) plates and Maestro recording system. Each well of the MEA plate contains a grid of 16 microelectrodes embedded in the culture surface. Electrically active cells, such as neurons, can be cultured over the electrodes, and electrical activity in these cells can be recorded extracellularly. The spontaneous firing of neurons is captured from each electrode on a microsecond timescale providing both temporally and spatially precise data. […] The CCTE_Shafer_MEA_acute assay uses primary cultures of rat cortical neurons. As these cultures mature over time, neural networks develop functional activity and form cohesive networks in which electrical activity can be highly coordinated. Baseline 40-minute recordings are made on days post-plating 13 or 15, followed by a secondary 40-minute recording after chemical exposure.CCTE_Shafer_MEA_acute_interburst_interval_mean is a component of the CCTE_Shafer_MEA_acute assay. It measures the average time between the start of consecutive single-electrode bursts (temporally-clustered groups of action potential firing) during a recording in a microelectrode array (MEA) using Axion Biosystems Maestro 768 channel amplifier with the AxIS adaptive spike detector. The recordings before and after chemical treatment are used to calculate a percent change in the mean inter-burst interval in each well.Data from the assay component CCTE_Shafer_MEA_acute_interburst_interval_mean was analyzed into 1 assay endpoint. This assay endpoint, CCTE_Shafer_MEA_acute_interburst_interval_mean, was analyzed in the negative analysis fitting direction relative to DMSO as the negative control and baseline of activity. Using a type of functional reporter, gain or loss-of-signal activity can be used to understand electrical activity.
# Spontaneous activity in the cortical cultures was recorded using an Axion Biosystems Maestro 768 channel amplifier and Axion Integrated Studios (AxIS) v1.8 (or later) software. The amplifier recorded from all channels simultaneously (gain = 1200 x; sampling rate = 12.5 kHz/channel): raw signals were filtered with a Butterworth band-pass filter (300-5000 Hz), which filters out slower local field potentials leaving only fast potentials, i.e., "spikes", arising from extracellular currents associated with action potentials (Pine 2006; Wheeler and Nam 2011). On-line spike detection of filtered signals was conducted with the AxIS adaptive spike detector, using a threshold of 8x the root mean squared (rms) noise on each channel. Any electrodes with rms noise levels greater than 5 uV were grounded (e.g., no data were recorded). Once grounded, an electrode was grounded for the duration of the experiment. All recordings were conducted at 37 C. Wells were deemed usable if on the day of the exposure >/= 10 electrodes were active (defined as >/= 5 spikes/min). On DIV 13 or 15, a minimum of three wells from one cortical culture preparation were treated with each compound (0.03-40 uM). Prior to recording baseline activity, each mwMEA plate was placed in the Maestro at 37 C and allowed to sit for 20 min while firing rates stabilized. Baseline activity (40 min) was recorded before the addition of each compound. An additional 40 min of spontaneous activity was recorded in the presence of each compound. Changes in network parameters relative to baseline were assessed following compound treatment.
Structure (SMILES),outcome,AC50
ClC1=C(Cl)[C@]2(Cl)[C@H]3[C@H]([C@@H]4C=C[C@H]3C4)[C@@]1(Cl)C2(Cl)Cl,inactive,–
CC(C)(O)c1cnn2c(-c3ccc(F)c(-c4c(F)cccc4C#N)c3)cnc2n1,inactive,–
N#CC(Br)Br,inactive,–
CCCCOC(=O)c1ccccc1C(=O)OCc1ccccc1,–,3.83 µM (active)
CC(C)(C)C(O)(CCc1ccc(Cl)cc1)Cn1cncn1 (stereo unspecified),–,5.9 µM (active)
C[N+](C)(C)CC1CO1 (stereo unspecified),inactive,–
Clc1ccc(C(c2ccc(Cl)cc2)C(Cl)Cl)cc1,inactive,–
ClC1=C(Cl)C2(Cl)C3C(Cl)C=CC3C1(Cl)C2(Cl)Cl (stereo unspecified),inactive,–
CCCCCCCCn1sccc1=O,inactive,–
O=P(OCCCl)(OCCCl)OCCCl,inactive,–
[Cl-].[Cl-].[Hg+2],inactive,–
Clc1ccc(C(c2ccc(Cl)cc2)C(Cl)(Cl)Cl)cc1,inactive,–
CC(C)(OOC(C)(C)c1ccccc1)c1ccccc1,inactive,–
Cc1ccc(N)c(N)c1,inactive,–
O=Cc1ccco1,inactive,–
CC(C)COC(=O)c1ccccc1C(=O)OCC(C)C,inactive,–
c1ccc(NNc2ccccc2)cc1,inactive,–
CCC(C)c1ccc(O)cc1 (stereo unspecified),–,30 µM (active)
O=C(N[C@H](c1ccccc1)[C@@H]1CN2CCC1CC2)c1c(Cl)ccc(C(F)(F)F)c1Cl,inactive,–
Cc1cc(N=Nc2ccccc2C)ccc1N,inactive,–
CCN(CC)CCO,inactive,–
O=C(Oc1ccc(Br)cc1)N1CCN2CCC1CC2,inactive,–
CCC[CH2][Sn]([Cl])([CH2]CCC)[CH2]CCC,inactive,0.382 µM (active)
CCCCCOC(=O)c1ccccc1C(=O)OCCCCC,–,1.49 µM (active)
c1ccc(N=Nc2ccccc2)cc1,–,34.6 µM (active)
COC(=O)Nc1nc2ccccc2[nH]1,inactive,–
O=[N+]([O-])C(Br)(CO)CO,inactive,–
O=[N+]([O-])c1ccc(Oc2ccc(Cl)cc2Cl)cc1,–,4.1 µM (active)
ClCCOCCCl,inactive,–
CCN(CC)N=O,inactive,–

# From PubChem BioAssay (EPA / NIEHS)
